# From PubChem BioAssay AID1159580 (chemical genetic matrix, 2015)
# Screen size: about 5,500 compounds; about 2,000 (36%) were called active. Inconclusive results (about 18%) are left out. Some of the results follow. Unmarked numbers belong to inactive results. No stated cut-off is given here; in the data, active means normalized growth mostly below about 0.91 (no sharp cut-off); inconclusive means no clear call, values can overlap the other calls; inactive means mostly above about 0.92.
# Experiment: chemical genetic growth profiling, strain panel (AID 1159580);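 further: tested at 20 µM; growth read once vehicle control cultures reached saturation at 30 °C; 1 = growth at the plate median or of vehicle wells; lower values mean less growth of the strain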
# Settings: S. cerevisiae deletion strains, growth OD
smiles,measurement,setting,value
COC(=O)C1=C(Nc2ccccc2NS(=O)(=O)c2ccc(C(F)(F)F)cc2Cl)CSC1,normalized growth,"locus YAR019C, strain CDC15, hits give low values",0.977
same,normalized growth,"locus YBL105C, strain PKC1, hits give low values",0.983
same,normalized growth,"locus YBR135W, strain CKS1, hits give low values",0.976
same,normalized growth,"locus YBR136W, strain MEC1, hits give low values",0.978
same,normalized growth,"locus YBR160W, strain CDC28, hits give low values",0.977
same,normalized growth,"locus YDL017W, strain CDC7, hits give low values",0.973
same,normalized growth,"locus YDL028C, strain MPS1, hits give low values",0.976
same,normalized growth,"locus YDL101C, strain DUN1, hits give low values",0.962
same,normalized growth,"locus YDL108W, strain KIN28, hits give low values",0.985
same,normalized growth,"locus YDL132W, strain cdc53, hits give low values",0.984
same,normalized growth,"locus YDL214C, strain PRR2, hits give low values",0.939
same,normalized growth,"locus YDR052C, strain DBF4, hits give low values",0.987
same,normalized growth,"locus YDR054C, strain cdc34, hits give low values",0.995
same,normalized growth,"locus YDR226W, strain ADK1, hits give low values",0.972
same,normalized growth,"locus YDR477W, strain SNF1, hits give low values",0.947
same,normalized growth,"locus YER123W, strain YCK3, hits give low values",0.944
same,normalized growth,"locus YER133W, strain GLC7, hits give low values",0.966
same,normalized growth,"locus YFL009W, strain cdc4, hits give low values",0.985
same,normalized growth,"locus YFL029C, strain CAK1, hits give low values",0.973
same,normalized growth,"locus YFR003C, strain YPI1, hits give low values",0.984
same,normalized growth,"locus YFR019W, strain FAB1, hits give low values",0.976
same,normalized growth,"locus YFR028C, strain CDC14, hits give low values",0.964
same,normalized growth,"locus YGR040W, strain KSS1, hits give low values",0.933
same,normalized growth,"locus YGR052W, strain FMP48, hits give low values",1.03
same,normalized growth,"locus YGR092W, strain DBF2, hits give low values",0.957
same,normalized growth,"locus YHR030C, strain SLT2, hits give low values",0.977
same,normalized growth,"locus YHR079C, strain IRE1, hits give low values",0.97
same,normalized growth,"locus YHR082C, strain KSP1, hits give low values",1.02
same,normalized growth,"locus YHR205W, strain SCH9, hits give low values",0.972
same,normalized growth,"locus YIL147C, strain SLN1, hits give low values",0.987
same,normalized growth,"locus YJL095W, strain BCK1, hits give low values",0.985
same,normalized growth,"locus YJL128C, strain PBS2, hits give low values",0.919
same,normalized growth,"locus YJL157C, strain FAR1, hits give low values",0.949
same,normalized growth,"locus YJR016C, strain ILV3, hits give low values",0.972
same,normalized growth,"locus YJR066W, strain TOR1 (second series), hits give low values",0.942
same,normalized growth,"locus YJR066W, strain TOR1, hits give low values",1.03
same,normalized growth,"locus YKL048C, strain ELM1, hits give low values",0.945
same,normalized growth,"locus YKL067W, strain YNK1, hits give low values",0.959
same,normalized growth,"locus YKL101W, strain HSL1, hits give low values",0.932
same,normalized growth,"locus YKL193C, strain SDS22, hits give low values",0.975
same,normalized growth,"locus YKL203C, strain TOR2, hits give low values",1.01
same,normalized growth,"locus YLR113W, strain HOG1, hits give low values",0.84 (active)
same,normalized growth,"locus YLR133W, strain CKI1, hits give low values",0.937
same,normalized growth,"locus YLR403W, strain SFP1, hits give low values",0.903
same,normalized growth,"locus YML070W, strain DAK1, hits give low values",0.928
same,normalized growth,"locus YMR001C, strain CDC5, hits give low values",0.977
same,normalized growth,"locus YMR205C, strain PFK2 (second series), hits give low values",0.952
same,normalized growth,"locus YMR277W, strain FCP1, hits give low values",0.985
same,normalized growth,"locus YNL006W, strain LST8, hits give low values",0.989
same,normalized growth,"locus YNL020C, strain ARK1, hits give low values",0.951
same,normalized growth,"locus YNL161W, strain CBK1, hits give low values",0.977
same,normalized growth,"locus YNL183C, strain NPR1, hits give low values",0.966
same,normalized growth,"locus YNL207W, strain RIO2, hits give low values",0.967
same,normalized growth,"locus YNL222W, strain SSU72, hits give low values",0.978
same,normalized growth,"locus YNL307C, strain MCK1 (second series), hits give low values",0.953
same,normalized growth,"locus YOL078W, strain AVO1, hits give low values",0.975
same,normalized growth,"locus YOL136C, strain PFK27, hits give low values",0.935
same,normalized growth,"locus YOR061W, strain CKA2, hits give low values",0.955
same,normalized growth,"locus YOR119C, strain RIO1, hits give low values",1.02
same,normalized growth,"locus YOR231W, strain MKK1, hits give low values",0.91
same,normalized growth,"locus YOR329C, strain SCD5, hits give low values",0.985
same,normalized growth,"locus YPL031C, strain PHO85, hits give low values",0.971
same,normalized growth,"locus YPL153C, strain RAD53, hits give low values",0.948
same,normalized growth,"locus YPL204W, strain HRR25, hits give low values",0.936
same,normalized growth,"locus YPL209C, strain IPL1, hits give low values",0.975
same,normalized growth,"locus YPL256C, strain CLN2, hits give low values",0.918
same,normalized growth,"locus YPR025C, strain CCL1, hits give low values",0.982
same,normalized growth,"locus YPR106W, strain ISR1, hits give low values",0.943
same,normalized growth,"locus YPR111W, strain DBF20, hits give low values",0.979
same,normalized growth,"strain NNK1, hits give low values",0.971
same,normalized growth,"strain TSCII, hits give low values",0.978
